Laboratory results reported in ChEMBL document CHEMBL3988442, “University of Dundee, Small-Polar-MMV Screening Library” (2021).
The whole screen tested about 38,000 compounds, of which about 1,200 (3.2%) showed an effect of 50% or more. The median lay at about -58%. The sample as a whole holds a higher share of strong results than the screen did.

These compounds were tested on Plasmodium falciparum (assay: Calibr Malaria Delayed Death Assay SOP). Settings: concentration 4.99e-06 (unit not given; other assays of the set use mol/L).
Assay type: functional, organism-based
Set-up: scale not given: in the data most compounds retested in dose-response had high values

SMILES	Percent Effect [%]
Cc1sc2nc(C(F)(F)F)nc(N3CCN(C)CC3)c2c1C	10.88
Cc1nc(C(C)C)sc1C(=O)NCCSc1nccn1C	-107.8
Cc1noc(C2CCC3(CCN(C(=O)c4ccncn4)CC3)O2)n1 (configuration not stated)	-45.98
O=C(CCn1cncn1)NC1CCc2nccn2C1 (configuration not stated)	-109.9
O=C(C1CCCO1)N1CCC2(CC1)COCCN(Cc1cccnc1)C2.O=C(O)C(F)(F)F.O=C(O)C(F)(F)F (configuration not stated)	-101.1
O=C(O)C1(O)CCN(c2ccnc3c(C(F)(F)F)cccc23)CC1	-178.3
O=C1NCCCCC1NCc1csc(-c2ccsc2)n1 (configuration not stated)	-129.5
CC(NCCCc1cnn(C)c1)c1ccc(Cl)s1 (configuration not stated)	14.15
Cc1c(COC(C)C)cccc1NC(=O)N1CC[C@H](O)C1	-81.26
CC(C)Oc1cc(N2C[C@H](C3CC3)[C@@H](N)C2)nc(N)n1	-219.2
CCNC(=O)[C@@H]1C[C@H](N)CN1c1cc(C(F)(F)F)nc(N2CCCC2)n1	54.16
O=C(O)C(F)(F)F.O=C(c1cnccn1)N1CCCC2(CCN(Cc3ccsc3)C2)C1 (configuration not stated)	-36.03
COc1ccc2cnn(CC(=O)NC3CCCCC3)c(=O)c2c1OC	-20.95
Fc1cnc(N2CCCC3(CCN(Cc4ccoc4)C3)C2)nc1.O=C(O)C(F)(F)F.O=C(O)C(F)(F)F (configuration not stated)	72.25
O=C(C1CCCC1)N1CCC(c2n[nH]c3nccnc23)CC1	-90.69
O=C(NCc1ccco1)c1cc(N2CC[C@@H](O)C2)ccn1	-225.7
Cc1c(C(=O)NC2=NCCS2)cnn1-c1ccc(Cl)cc1	-71.42
CCC[C@H]1CN(C(=O)c2ccc3[nH]c(CO)nc3c2)C[C@@H]1N	-26.19
COc1cccc([C@@H]2CCN(Cc3[nH]nc(C)c3Cl)C[C@H]2O)c1	-13.94
Br.Cc1cc(C)c(N(CC(O)CNCc2ccccc2)S(C)(=O)=O)c(C)c1 (configuration not stated)	69.59
COCC1c2c(cnn2C)CCN1Cc1ccco1.O=C(O)C(F)(F)F.O=C(O)C(F)(F)F (configuration not stated)	-7.218
CC(O)CN1CCC(CNCc2cccc(C(N)=O)c2)CC1 (configuration not stated)	-77.28
COCCNC(=O)Cn1cc2c(n1)c(C)nn2C	-119.4
CCn1nc(C)c2nc(C)nc(NCCc3ccccc3)c21	35.69
Cn1cc(-c2cnc(N3CCOCC3)nc2)cc1C(=O)NCCC#N.O=C(O)C(F)(F)F	-137.7

SMILES	Percent Effect [%]
O=C1CCSCC(C(=O)N2CCC(O)CC2)N1 (configuration not stated)	-111.3
COc1cccc(-c2n[nH]cc2CNCC2CCS(=O)(=O)C2)c1 (configuration not stated)	-56.98
Cc1nc(CN2CCC23CCN(Cc2ccoc2)CC3)cs1	35.85
O=C(CNC(=O)N1CCN(c2cccc(Cl)c2)CC1)Nc1ccccn1	-109.2
Cn1nc(CN2CCCCC(N)C2)c2c(Cl)cccc21 (configuration not stated)	65.71
CN(C)c1ncccc1NC(=O)C1CN(Cc2ccccc2)CCO1 (configuration not stated)	-7.192
Cn1cc(C2CC(=O)NC23CCN(C(=O)NC2CC2)CC3)cn1 (configuration not stated)	-54.83
CCCc1nc(N2CCCC(CCOC)C2)c2cnn(C)c2n1 (configuration not stated)	-84.44
CCc1c(C)sc2ncnc(N3C[C@H](O)[C@@H](N4CCCC4)C3)c12	60.55
COCC1CC2(CCN(Cc3ccco3)CC2)CN1C(C)C.O=C(O)C(F)(F)F.O=C(O)C(F)(F)F (configuration not stated)	63.6
CN1CCN(CCCOc2ccccc2CN2C[C@H]3CC[C@H]2C3)CC1	15.78
O[C@H]1CC[C@@H](Cc2cc(-c3ccccn3)on2)O[C@@H]1CNCC1CC1	-74.71
C[C@]1(O)CN(CC(=O)N2CCCC2)CC[C@@H]1Oc1cccc(F)c1	21.38
Cc1cc(C)c(CNC(=O)C(C)Oc2ccccc2F)c(=O)[nH]1 (configuration not stated)	-101.9
Cc1ccc(NC(=O)NCCc2cnn(C)c2)c(N(C)C)n1	-69.56
CCn1nc(C)c(CN(CCOC)Cc2ccccn2)c1C	-17.72
CC(COc1ccccc1)NCc1cn2ccccc2n1 (configuration not stated)	-27.04
O=C(c1cc(F)cc(Cl)c1)N1C[C@@H]2CC[C@H](C1)N(Cc1ccccc1)C2	-134.7
CC(C)NC(=O)CSc1nc2c(cnn2CCO)c(=O)[nH]1	-19.17
Cc1cc(Br)ccc1C(=O)NCCN1CCCCCC1	28.4
CCN1CCc2nc(N3CCOCC3)nc(NC(C)C)c2C1	12.6
CCNC(=O)c1ccnc(CC2COc3c(cccc3OC)C2)c1 (configuration not stated)	-85.49
COc1ccc(COCC(O)CNC(=O)c2cc(C)oc2C)cc1 (configuration not stated)	-54.86
COc1ccc(C(=O)c2cnc(C(C)C)n2C)cc1	-137.4
Cc1ccc(C(CNCc2cccnc2)N2CCOCC2)s1 (configuration not stated)	-2.804

SMILES	Percent Effect [%]
Clc1cc(CN2CCCN3CCCC3C2)c2ncccc2c1 (configuration not stated)	88.94
O=C(O)C(F)(F)F.O=C(O)C(F)(F)F.c1csc(CN2CC3(CCN(Cc4ccsc4)C3)C2)n1	-42.12
CCCNS(=O)(=O)c1ccc2[nH]c(=O)cc(C)c2c1	-19.76
CCNc1ncc2c(n1)CN(c1ccc(C)c(C)c1)C2=O	-153.3
O=C(NCCN1CCOC1=O)c1cnc(-c2cccnc2)nc1	-89.05
O=C(c1ccoc1)N1CCC2(CCCN(c3ncc(F)cn3)C2)C1 (configuration not stated)	-22.39
CCC(CNC1CCN(C(C)=O)CC1)Oc1cccc(C)c1 (configuration not stated)	51.47
c1cnc(-c2nc(C3CCOC3)no2)cn1 (configuration not stated)	-46.11
O=C(c1cnn(-c2ccccc2Cl)c1)N1CCN(CCO)CC1	-76.86
O=C(NCCC(O)c1ccccc1)c1ccco1 (configuration not stated)	-97.01
Cc1nc[nH]c1CN1CCN(C(=O)CN2CCCC2)[C@H]2CS(=O)(=O)C[C@H]21	-125.3
COc1ccc(F)c(CN2CC(=O)N(c3ccccc3C)CC2C)c1 (configuration not stated)	6.943
CCn1nc(C)c(C(=O)NCc2csc(C3CC3)n2)c1C	-85.55
COc1ccc(C(C)NCc2ccc(OC)c(OC)c2OC)cc1F.Cl (configuration not stated)	34.25
CCn1cnnc1CNC(=O)c1cc(F)ccc1OC	-155.2
Cc1cc(N2CCCC(N(C)C)C2)n2nccc2n1 (configuration not stated)	-65.48
CC1CCN(C(=O)CN(Cc2ccco2)C2CC2)CC1	-121
CC(C)c1cc(NC(=O)c2ccc(C(=O)NC(C)(C)C)cc2)[nH]n1	62.94
CCOC(=O)[C@H]1[C@@H](O)C(=O)N(C)C12CCN(C(=O)C(CC)CC)CC2	-15.32
COc1ccc(CNC(C)c2cccc(Cl)c2)c(OC)c1OC (configuration not stated)	42.06
COCCCN1CCC(NC2CSCCc3ccccc32)CC1 (configuration not stated)	-4.969
CCCc1cc(N2CCC(Cc3cccc(C(N)=O)c3)C2)nc(C)n1 (configuration not stated)	-73.24
Cc1ccc2nc(CN3CCCCC3CCN3CCOCC3)cn2c1 (configuration not stated)	7.984
Fc1cnc(N2CCCC3(CN(Cc4cccs4)CCO3)C2)nc1.O=C(O)C(F)(F)F (configuration not stated)	-85.22
CSc1ncn(-c2nc(NC3CC3)nc(N(C)C)n2)n1	-74.3

SMILES	Percent Effect [%]
O=S1(=O)c2cccnc2OC(COc2ccccc2)CN1CC1CC1 (configuration not stated)	-105.2
Cn1c2c(c(=O)n1C)CN(C(=O)c1cccc(F)c1)CCC2	-64.91
CCOc1cc(C(=O)NS(=O)(=O)c2cccc(C#N)c2)ccc1OC	-127.1
O=C(Cn1ccc2cc(Br)ccc21)NC[C@@H]1CCCN2CCCC[C@H]12	-18.45
O=C1NCC(C(=O)Nc2ncc(Cc3ccc(F)cc3F)s2)N1 (configuration not stated)	-63.93
O=C(NC[C@H]1OC[C@@H](NC2CCC2)[C@@H]1O)Nc1ccccc1	-143.1
CN(Cc1ccccn1)C1CC2(CCN(Cc3ccccn3)CC2)C1.O=C(O)C(F)(F)F.O=C(O)C(F)(F)F	-38.28
Cc1cc(NC(=O)NC(C)CN2CCN(c3ccccc3)CC2)on1 (configuration not stated)	58.09
CCC(=O)NCC(CC)Oc1cccc(F)c1 (configuration not stated)	-6.3
O=C(O)C(F)(F)F.O=C(O)C(F)(F)F.O=C(O)[C@]12CCCN(Cc3ccsc3)C[C@H]1CN(c1ccccn1)C2	-252.9
CC1CN(Cc2ccccc2)CCCN1CCCS(C)(=O)=O (configuration not stated)	50.52
Cc1cccc(NC(=O)[C@@H]2CCCN2Cc2nc3ccccc3o2)n1	-70.67
CN1CCN(C(=O)C2CN(Cc3cc4ccccc4o3)CCN2)CC1 (configuration not stated)	-105.5
Cc1cc2[nH]c(CN3CCCCC3c3cccc(F)c3)cc(=O)n2n1 (configuration not stated)	-66.54
CC(NC(=O)NCC1(c2ccc(F)cc2)CCCC1)c1nncn1C (configuration not stated)	-7.891
CC(C)n1ncc2c1NC(=O)CC21C(=O)Nc2c(Cl)ccc(Cl)c21 (configuration not stated)	83.19
CCc1cc(N2CCC(Nc3ccc(Cl)cn3)CC2)ncn1	-58.54
CCc1ccc(S(=O)(=O)N2CCCC(c3ncc[nH]3)C2)s1 (configuration not stated)	13.27
COc1ccncc1NCc1ccsc1	-36.48
OCCN1CCc2[nH]nc(C(c3ccccc3)c3ccccc3)c2C1	59.95
O=c1[nH]c(CN2CCOC(Cn3cccn3)C2)nc2ccccc12 (configuration not stated)	-93.34
CS(=O)(=O)N1CCC(CNC(=O)C2CCC2)CC1	-20.15
